This is an account of results in ChEMBL document CHEMBL1961873, “Compounds: GSK PKIS; Assays: Nanosyn kinase panel” (2012).

Experiment [1] addresses Protein kinase C gamma type (Homo sapiens) (UniProt P05129). The following applies: at 1 µM.
For experiment [2], the target named is T1, Protein kinase C iota type (Homo sapiens) (UniProt P41743).
T1 sequence (whole entry): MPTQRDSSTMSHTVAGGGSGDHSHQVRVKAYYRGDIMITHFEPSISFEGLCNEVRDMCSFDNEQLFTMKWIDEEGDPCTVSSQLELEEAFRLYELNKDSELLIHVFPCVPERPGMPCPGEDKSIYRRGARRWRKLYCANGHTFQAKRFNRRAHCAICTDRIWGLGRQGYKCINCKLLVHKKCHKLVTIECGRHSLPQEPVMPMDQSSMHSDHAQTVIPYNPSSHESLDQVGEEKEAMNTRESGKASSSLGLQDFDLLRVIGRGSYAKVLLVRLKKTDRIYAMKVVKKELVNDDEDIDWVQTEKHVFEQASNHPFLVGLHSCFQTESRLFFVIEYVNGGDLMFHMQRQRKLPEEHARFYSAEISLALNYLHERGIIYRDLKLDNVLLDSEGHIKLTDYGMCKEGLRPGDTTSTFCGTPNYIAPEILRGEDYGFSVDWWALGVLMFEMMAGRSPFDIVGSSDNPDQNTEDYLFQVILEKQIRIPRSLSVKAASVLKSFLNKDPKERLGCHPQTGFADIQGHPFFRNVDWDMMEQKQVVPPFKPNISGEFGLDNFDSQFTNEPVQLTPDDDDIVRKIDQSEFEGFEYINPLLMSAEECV
The following applies: at 0.1 µM.

Experiment [3] addresses T1, Protein kinase C iota type (Homo sapiens). The following applies: at 1 µM.
Experiment [4] concerns the target Protein kinase C theta type (Homo sapiens) (UniProt Q04759). The settings on record: at 0.1 µM.
The target is the same in experiment [5]. The settings on record: at 1 µM.
Experiment [6] addresses Protein kinase C beta type (Homo sapiens) (UniProt P05771). The settings on record: at 0.1 µM.
For experiment [7] the target is unchanged. The settings on record: at 1 µM.
Experiment [8] addresses T2, Serine/threonine-protein kinase D1 (Homo sapiens) (UniProt Q15139).
T2 sequence (whole entry): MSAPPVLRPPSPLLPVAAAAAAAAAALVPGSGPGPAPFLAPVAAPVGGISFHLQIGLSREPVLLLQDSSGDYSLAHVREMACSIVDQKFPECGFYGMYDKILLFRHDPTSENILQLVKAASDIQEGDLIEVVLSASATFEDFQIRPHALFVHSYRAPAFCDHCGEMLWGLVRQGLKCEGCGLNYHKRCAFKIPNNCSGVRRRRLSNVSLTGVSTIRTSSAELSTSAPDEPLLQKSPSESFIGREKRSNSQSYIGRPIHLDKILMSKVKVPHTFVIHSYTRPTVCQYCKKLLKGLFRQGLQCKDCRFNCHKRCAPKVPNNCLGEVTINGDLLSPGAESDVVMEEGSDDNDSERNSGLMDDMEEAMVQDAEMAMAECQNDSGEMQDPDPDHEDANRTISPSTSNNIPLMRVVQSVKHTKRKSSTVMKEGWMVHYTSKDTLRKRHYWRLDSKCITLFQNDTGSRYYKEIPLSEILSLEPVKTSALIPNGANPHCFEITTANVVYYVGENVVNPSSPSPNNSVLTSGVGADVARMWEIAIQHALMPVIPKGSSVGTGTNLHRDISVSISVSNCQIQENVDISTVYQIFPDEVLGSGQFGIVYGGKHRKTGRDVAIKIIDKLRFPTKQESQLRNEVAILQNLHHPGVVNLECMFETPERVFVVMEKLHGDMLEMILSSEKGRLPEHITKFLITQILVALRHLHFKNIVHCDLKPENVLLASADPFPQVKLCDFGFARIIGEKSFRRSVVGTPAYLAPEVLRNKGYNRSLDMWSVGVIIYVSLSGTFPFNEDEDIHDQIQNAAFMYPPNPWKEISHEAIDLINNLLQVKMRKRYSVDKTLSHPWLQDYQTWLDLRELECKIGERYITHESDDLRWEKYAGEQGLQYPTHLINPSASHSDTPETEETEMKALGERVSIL
The settings on record: at 0.1 µM.

The target of experiment [9] is T2, Serine/threonine-protein kinase D1 (Homo sapiens). The following applies: at 1 µM.
Experiment [10] concerns the target T3, Serine/threonine-protein kinase D2 (Homo sapiens) (UniProt Q9BZL6).
T3 sequence (whole entry): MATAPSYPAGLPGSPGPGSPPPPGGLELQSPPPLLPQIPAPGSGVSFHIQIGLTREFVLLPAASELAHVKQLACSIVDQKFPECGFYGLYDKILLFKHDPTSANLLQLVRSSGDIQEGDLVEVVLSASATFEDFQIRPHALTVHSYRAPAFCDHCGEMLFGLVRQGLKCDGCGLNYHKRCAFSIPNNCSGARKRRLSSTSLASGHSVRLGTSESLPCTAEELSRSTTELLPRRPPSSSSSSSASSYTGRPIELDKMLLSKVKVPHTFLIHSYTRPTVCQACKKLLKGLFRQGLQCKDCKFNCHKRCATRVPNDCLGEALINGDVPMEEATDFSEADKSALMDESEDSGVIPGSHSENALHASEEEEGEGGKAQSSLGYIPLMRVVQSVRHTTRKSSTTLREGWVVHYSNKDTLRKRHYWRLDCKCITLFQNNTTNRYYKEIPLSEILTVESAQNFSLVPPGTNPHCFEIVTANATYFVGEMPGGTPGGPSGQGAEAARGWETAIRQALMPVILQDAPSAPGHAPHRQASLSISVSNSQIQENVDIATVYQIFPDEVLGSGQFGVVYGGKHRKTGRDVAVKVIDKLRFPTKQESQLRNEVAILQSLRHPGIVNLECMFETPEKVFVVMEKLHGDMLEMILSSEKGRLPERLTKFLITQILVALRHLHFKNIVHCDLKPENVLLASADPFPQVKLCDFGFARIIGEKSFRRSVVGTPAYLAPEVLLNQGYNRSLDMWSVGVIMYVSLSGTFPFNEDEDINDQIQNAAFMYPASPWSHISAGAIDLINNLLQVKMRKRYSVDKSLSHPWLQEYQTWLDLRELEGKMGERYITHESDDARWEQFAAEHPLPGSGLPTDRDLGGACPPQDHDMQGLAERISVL
The settings on record: at 0.1 µM.

Experiment [11] addresses T3, Serine/threonine-protein kinase D2 (Homo sapiens). The following applies: at 1 µM.
In experiment [12] the target is T4, Serine/threonine-protein kinase D3 (Homo sapiens) (UniProt O94806).
T4 sequence (whole entry): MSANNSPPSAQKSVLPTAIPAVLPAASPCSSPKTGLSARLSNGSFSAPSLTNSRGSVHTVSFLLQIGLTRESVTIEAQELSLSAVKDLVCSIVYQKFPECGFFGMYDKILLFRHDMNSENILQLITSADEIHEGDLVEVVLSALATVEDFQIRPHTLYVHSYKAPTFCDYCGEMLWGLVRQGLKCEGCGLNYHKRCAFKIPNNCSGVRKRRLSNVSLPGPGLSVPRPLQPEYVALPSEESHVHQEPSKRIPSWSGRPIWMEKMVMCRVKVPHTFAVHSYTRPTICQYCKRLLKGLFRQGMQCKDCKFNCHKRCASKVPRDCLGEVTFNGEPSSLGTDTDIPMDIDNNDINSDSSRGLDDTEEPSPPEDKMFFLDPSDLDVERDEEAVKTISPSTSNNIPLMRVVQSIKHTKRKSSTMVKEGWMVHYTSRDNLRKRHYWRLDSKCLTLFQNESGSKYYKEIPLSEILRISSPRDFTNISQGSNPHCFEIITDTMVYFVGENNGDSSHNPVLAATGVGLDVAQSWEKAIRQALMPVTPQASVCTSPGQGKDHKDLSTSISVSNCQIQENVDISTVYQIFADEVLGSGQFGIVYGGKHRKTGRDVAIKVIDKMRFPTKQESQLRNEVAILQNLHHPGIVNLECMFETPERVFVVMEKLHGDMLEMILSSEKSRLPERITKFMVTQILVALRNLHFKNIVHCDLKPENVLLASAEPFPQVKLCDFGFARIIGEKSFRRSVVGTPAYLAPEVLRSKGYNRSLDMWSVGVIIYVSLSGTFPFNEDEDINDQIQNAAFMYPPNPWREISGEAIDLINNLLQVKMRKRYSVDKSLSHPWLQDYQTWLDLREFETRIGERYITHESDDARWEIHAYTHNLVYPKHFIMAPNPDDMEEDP
The settings on record: at 0.1 µM.

In experiment [13] the target is T4, Serine/threonine-protein kinase D3 (Homo sapiens). The following applies: at 1 µM.
The target in experiment [14] is T5, cGMP-dependent protein kinase 1 (Homo sapiens) (UniProt Q13976).
T5 sequence (whole entry): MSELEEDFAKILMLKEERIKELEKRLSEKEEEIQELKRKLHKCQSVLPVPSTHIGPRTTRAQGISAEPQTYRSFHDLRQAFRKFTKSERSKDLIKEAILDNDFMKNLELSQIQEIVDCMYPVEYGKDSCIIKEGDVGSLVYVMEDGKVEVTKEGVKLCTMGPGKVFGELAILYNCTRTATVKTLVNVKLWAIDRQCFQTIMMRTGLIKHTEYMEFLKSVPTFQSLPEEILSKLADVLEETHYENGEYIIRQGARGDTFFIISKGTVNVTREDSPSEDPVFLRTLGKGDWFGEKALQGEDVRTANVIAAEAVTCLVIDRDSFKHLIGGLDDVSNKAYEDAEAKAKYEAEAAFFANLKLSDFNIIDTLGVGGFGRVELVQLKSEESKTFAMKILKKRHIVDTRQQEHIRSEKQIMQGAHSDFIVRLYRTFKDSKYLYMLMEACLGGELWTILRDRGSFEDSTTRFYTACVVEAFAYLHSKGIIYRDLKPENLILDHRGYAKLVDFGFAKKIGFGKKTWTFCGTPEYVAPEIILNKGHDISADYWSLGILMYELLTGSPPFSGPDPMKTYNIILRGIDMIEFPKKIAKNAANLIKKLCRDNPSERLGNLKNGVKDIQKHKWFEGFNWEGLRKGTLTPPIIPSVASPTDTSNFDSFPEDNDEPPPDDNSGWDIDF
The settings on record: at 0.1 µM.

For experiment [15], the target named is T5, cGMP-dependent protein kinase 1 (Homo sapiens). The settings on record: at 1 µM.
The target in experiment [16] is T6, cGMP-dependent protein kinase 2 (Homo sapiens) (UniProt Q13237).
T6 sequence (whole entry): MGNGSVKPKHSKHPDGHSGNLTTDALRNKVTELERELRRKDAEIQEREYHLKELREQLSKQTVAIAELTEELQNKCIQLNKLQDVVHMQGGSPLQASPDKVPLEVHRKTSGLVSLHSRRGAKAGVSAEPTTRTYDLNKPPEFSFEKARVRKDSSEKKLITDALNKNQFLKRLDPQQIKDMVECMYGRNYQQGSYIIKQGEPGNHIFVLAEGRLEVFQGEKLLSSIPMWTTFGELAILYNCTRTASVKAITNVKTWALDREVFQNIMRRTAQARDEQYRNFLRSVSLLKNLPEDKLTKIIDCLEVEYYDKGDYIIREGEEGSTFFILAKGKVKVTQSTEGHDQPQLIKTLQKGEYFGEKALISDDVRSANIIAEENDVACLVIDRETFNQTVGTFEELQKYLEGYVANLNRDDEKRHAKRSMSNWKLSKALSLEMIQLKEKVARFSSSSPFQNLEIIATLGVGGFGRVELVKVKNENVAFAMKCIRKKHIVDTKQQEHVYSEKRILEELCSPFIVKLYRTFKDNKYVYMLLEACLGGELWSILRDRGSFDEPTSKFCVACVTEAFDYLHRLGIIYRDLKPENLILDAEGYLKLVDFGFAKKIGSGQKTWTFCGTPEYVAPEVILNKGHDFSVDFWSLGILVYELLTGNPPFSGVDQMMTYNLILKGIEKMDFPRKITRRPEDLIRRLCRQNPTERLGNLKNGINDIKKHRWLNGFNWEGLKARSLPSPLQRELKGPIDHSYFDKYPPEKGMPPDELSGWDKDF
The settings on record: at 0.1 µM.

The target in experiment [17] is T6, cGMP-dependent protein kinase 2 (Homo sapiens). The following applies: at 1 µM.
Experiment [18] deals with T7, cAMP-dependent protein kinase catalytic subunit PRKX (Homo sapiens) (UniProt P51817).
T7 sequence (whole entry): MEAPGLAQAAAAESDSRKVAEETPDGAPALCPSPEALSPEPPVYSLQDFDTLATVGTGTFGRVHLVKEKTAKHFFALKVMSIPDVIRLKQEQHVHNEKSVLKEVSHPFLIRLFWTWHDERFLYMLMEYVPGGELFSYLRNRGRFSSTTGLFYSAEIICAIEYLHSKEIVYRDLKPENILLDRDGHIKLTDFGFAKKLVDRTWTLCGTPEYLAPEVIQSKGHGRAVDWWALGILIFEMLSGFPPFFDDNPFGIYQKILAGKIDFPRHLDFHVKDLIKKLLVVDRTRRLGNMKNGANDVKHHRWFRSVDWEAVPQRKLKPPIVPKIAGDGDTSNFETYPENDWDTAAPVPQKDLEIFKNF
The following applies: at 0.1 µM.

Experiment [19] deals with T7, cAMP-dependent protein kinase catalytic subunit PRKX (Homo sapiens). The following applies: at 1 µM.
Experiment [20] addresses Rho-associated protein kinase 1 (Homo sapiens) (UniProt Q13464). The following applies: at 0.1 µM.

For orientation: inhibition means the change of the read-out against control, counted positive when it falls.

Chain of Protein kinase C theta type (Homo sapiens) (Q04759 whole entry, looked up): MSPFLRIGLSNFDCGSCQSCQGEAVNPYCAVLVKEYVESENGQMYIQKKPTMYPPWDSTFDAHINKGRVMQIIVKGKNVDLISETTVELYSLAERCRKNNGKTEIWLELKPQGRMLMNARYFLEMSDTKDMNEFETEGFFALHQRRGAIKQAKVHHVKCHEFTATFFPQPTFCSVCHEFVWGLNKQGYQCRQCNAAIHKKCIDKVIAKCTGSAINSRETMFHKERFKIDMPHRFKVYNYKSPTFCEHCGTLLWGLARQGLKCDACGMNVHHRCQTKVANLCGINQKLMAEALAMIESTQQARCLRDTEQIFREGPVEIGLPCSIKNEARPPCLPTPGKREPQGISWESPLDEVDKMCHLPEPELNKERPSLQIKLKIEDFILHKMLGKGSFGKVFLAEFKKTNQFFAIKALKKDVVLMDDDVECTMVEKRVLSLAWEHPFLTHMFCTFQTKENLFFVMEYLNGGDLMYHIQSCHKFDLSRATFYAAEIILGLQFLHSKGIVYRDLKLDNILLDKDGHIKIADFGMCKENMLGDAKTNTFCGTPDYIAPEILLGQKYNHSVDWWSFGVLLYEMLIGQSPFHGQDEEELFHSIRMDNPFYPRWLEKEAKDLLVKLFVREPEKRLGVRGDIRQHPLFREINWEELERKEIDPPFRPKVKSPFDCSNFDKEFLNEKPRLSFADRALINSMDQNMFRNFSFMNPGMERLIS
Chain of Protein kinase C beta type (Homo sapiens) (P05771 2-671 limits assumed): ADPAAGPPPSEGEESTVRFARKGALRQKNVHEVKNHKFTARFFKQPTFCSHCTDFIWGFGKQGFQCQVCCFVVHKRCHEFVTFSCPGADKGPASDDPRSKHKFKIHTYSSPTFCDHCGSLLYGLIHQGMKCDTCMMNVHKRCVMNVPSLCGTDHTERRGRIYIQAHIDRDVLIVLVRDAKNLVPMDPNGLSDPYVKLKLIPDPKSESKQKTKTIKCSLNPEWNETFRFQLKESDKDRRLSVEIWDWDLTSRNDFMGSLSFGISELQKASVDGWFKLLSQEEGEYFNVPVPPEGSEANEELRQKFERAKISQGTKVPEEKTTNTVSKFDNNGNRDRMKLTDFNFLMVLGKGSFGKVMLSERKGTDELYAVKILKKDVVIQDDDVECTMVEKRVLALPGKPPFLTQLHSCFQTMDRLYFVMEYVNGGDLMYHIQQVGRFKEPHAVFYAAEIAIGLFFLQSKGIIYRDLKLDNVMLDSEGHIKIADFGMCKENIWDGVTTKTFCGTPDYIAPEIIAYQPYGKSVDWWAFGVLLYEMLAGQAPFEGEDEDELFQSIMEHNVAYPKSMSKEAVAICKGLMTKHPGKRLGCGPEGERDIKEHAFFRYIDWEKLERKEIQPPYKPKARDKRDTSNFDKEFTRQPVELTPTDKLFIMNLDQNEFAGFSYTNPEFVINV
Chain of Rho-associated protein kinase 1 (Homo sapiens) (Q13464 2-1354 limits assumed): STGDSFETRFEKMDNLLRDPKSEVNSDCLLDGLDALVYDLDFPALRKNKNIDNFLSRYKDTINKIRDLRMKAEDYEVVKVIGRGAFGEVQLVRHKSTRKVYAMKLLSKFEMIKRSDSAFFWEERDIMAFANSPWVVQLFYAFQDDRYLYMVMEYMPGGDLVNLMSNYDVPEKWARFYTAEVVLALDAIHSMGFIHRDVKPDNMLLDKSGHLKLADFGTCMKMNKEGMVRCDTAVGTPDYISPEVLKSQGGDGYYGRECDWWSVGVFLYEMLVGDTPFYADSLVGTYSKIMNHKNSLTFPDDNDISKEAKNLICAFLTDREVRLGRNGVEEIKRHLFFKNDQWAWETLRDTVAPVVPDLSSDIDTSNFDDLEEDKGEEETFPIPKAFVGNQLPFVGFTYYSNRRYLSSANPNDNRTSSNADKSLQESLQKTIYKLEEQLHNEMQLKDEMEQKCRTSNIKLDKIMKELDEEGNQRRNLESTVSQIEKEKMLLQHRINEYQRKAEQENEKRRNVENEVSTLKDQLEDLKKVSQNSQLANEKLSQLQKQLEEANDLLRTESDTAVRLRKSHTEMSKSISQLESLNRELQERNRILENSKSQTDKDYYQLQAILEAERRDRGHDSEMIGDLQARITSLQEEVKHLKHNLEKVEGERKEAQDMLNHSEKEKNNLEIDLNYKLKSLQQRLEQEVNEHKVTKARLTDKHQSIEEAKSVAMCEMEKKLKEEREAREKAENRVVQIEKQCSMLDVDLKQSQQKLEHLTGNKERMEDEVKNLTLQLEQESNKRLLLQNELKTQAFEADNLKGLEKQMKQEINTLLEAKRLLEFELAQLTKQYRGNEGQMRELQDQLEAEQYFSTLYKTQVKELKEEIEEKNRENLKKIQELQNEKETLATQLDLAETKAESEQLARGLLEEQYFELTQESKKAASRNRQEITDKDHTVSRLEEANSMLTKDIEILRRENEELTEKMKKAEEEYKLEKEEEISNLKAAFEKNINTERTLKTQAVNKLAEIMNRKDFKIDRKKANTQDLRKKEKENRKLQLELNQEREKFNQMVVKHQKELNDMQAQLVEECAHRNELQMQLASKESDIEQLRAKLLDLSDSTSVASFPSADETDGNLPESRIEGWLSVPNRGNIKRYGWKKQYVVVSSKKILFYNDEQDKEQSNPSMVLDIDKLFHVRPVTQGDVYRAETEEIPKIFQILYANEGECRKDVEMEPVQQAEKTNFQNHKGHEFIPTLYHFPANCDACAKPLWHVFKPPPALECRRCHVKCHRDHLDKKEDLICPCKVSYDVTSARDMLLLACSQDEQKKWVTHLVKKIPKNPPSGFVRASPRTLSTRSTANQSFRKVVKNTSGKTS

As for `N#Cc1cccc(Nc2ncc(-c3ccccc3)o2)c1`, the inhibition in experiment [1] worked out at 5.3%; in experiment [2], 0.25%; in [3], 0.06%; in [4], 1.33%; in experiment [5], 3.57%; in experiment [6], 0.6%. Also, the inhibition in experiment [7] came out at 1.2%; in [8], 5.32%; in experiment [9] it was 2.44%; in experiment [10] it was 1.97%; in [11] it was 2.25%; in experiment [12] it was 1.91%. Also, the inhibition was 1.02% in [13]; -0.54% in [14]; 3.32% in experiment [15]; 0.03% in experiment [16]; 1.45% in experiment [17]; 1.09% in experiment [18]. For the same compound, the inhibition in experiment [19] was 2.62%; in experiment [20], 0.04%.
